# An excerpt weighted towards active compounds, which were near 6.7% of everything screened.
# BoNT F protease: BoNT/F light chain protease inhibitors, primary screen, biochemical, flow cytometry, MLPCN library; Botulinum neurotoxin type F light chain protease (Clostridium botulinum); Multiplex microsphere protease cleavage assay; inhibition, % at 10 µM; 0.22% of 360,000 active; AID 588497, 2011; in the data active means inhibition above about 35%, passing the limit was not always enough; inconclusive means no clear call, values can overlap the other calls; further: plate controls were buffer without enzyme for full effect and enzyme alone for no effect
# GDH-TPI counter: GDH-TPI coupling enzyme inhibitors, primary screen, artefact control for M. tuberculosis FBA inhibitor project, biochemical, absorbance, full deck | GDH-TPI coupled enzyme counterscreen, NADH absorbance | inhibition, % at 4.8 µM | 1.2% of 360,000 active | AID 588335, 2011; in the data active means inhibition above about 30%;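 further: 0% = DMSO wells and 100% = wells lacking the enzyme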
# FBA Mtb inh: Mtb FBA enzyme inhibitors, primary screen, biochemical, fluorescence, strain H37Rv; Fructose-bisphosphate aldolase (Mycobacterium tuberculosis (strain ATCC 25618 / H37Rv)), …; inhibition, % at 1 µM; purified M. tuberculosis FBA, fluorescence read-out; 2.3% of 360,000 active; AID 588726, 2011; in the data active means inhibition above about 27%;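 further: 0% = vehicle and 100% = reference inhibitor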
# Target sequence (P9WQA3 whole entry, looked up): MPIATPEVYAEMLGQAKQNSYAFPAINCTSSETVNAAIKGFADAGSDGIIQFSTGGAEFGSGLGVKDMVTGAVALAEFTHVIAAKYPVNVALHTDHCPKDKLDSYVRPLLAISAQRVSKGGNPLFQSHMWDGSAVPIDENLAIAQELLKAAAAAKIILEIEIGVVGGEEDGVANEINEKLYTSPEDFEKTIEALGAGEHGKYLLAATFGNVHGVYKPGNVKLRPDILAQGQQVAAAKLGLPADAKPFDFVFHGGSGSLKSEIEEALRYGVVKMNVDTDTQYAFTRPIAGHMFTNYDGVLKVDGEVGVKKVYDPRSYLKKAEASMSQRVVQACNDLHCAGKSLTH
# Anthrax LF inh2: Bacillus anthracis LF protease inhibitors, primary screen, biochemical, multiplex microsphere, MLPCN library. AID 588501, 2011. 0.12% of 360,000 active. inhibition, % at 10 µM. multiplex microsphere protease cleavage assay. Lethal factor (Bacillus anthracis), P15917; further: plate controls were buffer without enzyme for full effect and enzyme alone for no effect
# Autofluor counter: counter-screen for toxin protease inhibitors: compound fluorescence; compound autofluorescence counterscreen, microsphere flow cytometry; hits give high values; fluorescence intensity (concentration not given with the values); 3.1% of 360,000 active; in the data active means fluorescence intensity above about 16000; inconclusive means no clear call, values can overlap the other calls
# BoNT A protease: BoNT/A light chain protease inhibitors, primary screen, biochemical, flow cytometry, MLPCN library | Botulinum neurotoxin type A light chain protease (Clostridium botulinum A str. ATCC 3502) | multiplex microsphere protease substrate cleavage | inhibition, % at 10 µM | 0.17% of 360,000 active; further: plate controls were buffer without enzyme for full effect and enzyme alone for no effect
# Numbers without * were called inactive; ? = inconclusive; + = active, no number. Unless noted, no stated cut-off is given here; in the data, active means inhibition above about 30%; inconclusive means no clear call, values can overlap the other calls; inactive means below that.
SMILES,BoNT F protease,GDH-TPI counter,FBA Mtb inh,Anthrax LF inh2,Autofluor counter,BoNT A protease
CCN(CCCNC(=O)CCc1nc(-c2ccc(C)cc2)no1)c1cccc(C)c1,-23,3,0,-6,2192,-1
Cc1cccc(CN2CCN(CC(=O)O)C2=O)c1,-2,-3,0,-2,19589*,-1
CC(=O)c1c(C(C)=O)c(C)n(-c2ccc(C)c(NC(=O)c3ccccc3Cl)c2)c1C,0,4,0,-4,16183*,0
Cc1cc(/C=C(/C#N)C(=O)O)c(C)n1CCC(C)C,2,25,-1,-2,2284,1
CCCc1cc(C(N)=O)c(NC(=O)c2cc(C)on2)s1,-2,17,4,-14,16687*,?
Cn1c(N2CCOCC2)nc(-c2ccccc2)c1-c1ccccc1,-20,2,103*,-5,13043,-2
C=CCNC(=O)c1onc(CSc2cc(C)cc(C)c2)c1C(=O)O,1,8,1,-2,3078,0
CNC(=O)C1CC(=O)N(CCc2ccccc2)C(=Nc2ccc(OC)cc2)S1 (stereo unspecified),-6,3,-1,-8,3995,-1
CCCc1cc(N2CCCC(C(=O)NCC)C2)n2ncnc2n1 (stereo unspecified),1,-5,-1,0,20607*,0
CCOC(=O)N1CCN(C(=O)c2ccc(N(Cc3ccc(C)cc3)S(C)(=O)=O)cc2)CC1,-2,7,0,-3,23851*,-2
Cc1cc(OCc2cc(C(=O)NC3CCC3)no2)cc(C)c1Cl,1,3,46*,-1,4297,1
CCOC(=O)CN1NC2(CCCCCCC2)NC1=S,2,2,4,3,6076,-1
Cc1nnc(SCC(=O)c2ccc(S(=O)(=O)N3CCOCC3)cc2)n1-c1ccccc1,-6,8,-1,-2,24041*,?
COc1ccc(-c2nn(C)c(=O)c3ccccc23)cc1CNC(=O)c1ccco1,-30,18,4,-5,5863,-3
CCOC(=O)c1nn(-c2ccccc2)c2nc(-c3ccc(OC)cc3)c(C#N)c(=O)n12,-8,-2,5,-2,2378,0
CCC1Oc2ccc(C)cc2N(Cc2cccc(C)c2)C1=O (stereo unspecified),-7,8,4,-2,17288*,?
O=C(C(=O)N1CCN(c2ccccc2F)CC1)c1cn(CC(=O)N2CCOCC2)c2ccccc12,-3,11,-1,0,5299,-1
CCCCn1nnc(NC(=O)CCC)n1,1,-6,-3,-4,19212*,2
COc1ccc(S(=O)(=O)NC(N)=NCCc2ccccc2OC)cc1,-2,-4,191*,-2,3073,0
O=C(NCC1CCN(Cc2ccccc2F)CC1)C1CCCN(c2ncnc3c2nc2n3CCCCC2)C1 (stereo unspecified),-2,3,-2,-1,6131,-2
COC(=O)c1sc(NC(=S)NC(=O)c2ccccc2Cl)nc1C,0,22,-3,-1,2191,0
COc1ccc(S(=O)(=O)NC(C)C(=O)NCc2cccnc2)cc1Cl (stereo unspecified),-13,-7,-3,4,3432,0
CC(=O)Nc1nonc1-c1ccccc1,-3,2,-1,0,20934*,?
CCOC(=O)c1cnc(-n2nc(C)cc2C)nc1NCc1ccccc1,-3,9,2,5,?,3
COc1ccc(C2C(Oc3ccccc3)C(=O)N2c2ccc(C)c(C)c2)cc1OC (stereo unspecified),-8,6,-1,-2,3278,-1
SMILES,BoNT F protease,GDH-TPI counter,FBA Mtb inh,Anthrax LF inh2,Autofluor counter,BoNT A protease
COC(CNC(=O)c1ccc(-n2c(=S)[nH]c3ccccc3c2=O)cc1)OC,-2,1,7,-3,4521,-1
Cc1cc(C)nc(/N=C(\N)Nc2ccc(SC(F)F)cc2)n1,-6,10,1,-5,4059,0
COc1ccc(OC)c(N(CC(=O)N2CCCCC2)S(=O)(=O)c2ccc(OC)c(OC)c2)c1,-2,-6,-1,-1,3503,-1
Cc1cc(C=C(C#N)C#N)ccc1N1CCCC1,14,6,-27,21,3451,50*
C=C1C(O)C[C@H]2C(=C)CCC3[C@H](OC(=O)[C@]3(O)CO)[C@@H]12 (stereo partly specified),0,-1,2,-3,2904,0
COc1cc(C(=O)NCC(c2ccco2)N2CCCC2)ccc1OCc1c(C)noc1C (stereo unspecified),-3,6,0,-2,23986*,-2
CC(=O)c1c(C(C)=O)c(C)n(-c2ccc(O)cc2)c1C,-6,-8,5,-3,21526*,-5
COc1ccc(-c2c(-c3cc(OC)cc(OC)c3)n(C)c3ccc(-c4ccc5cc[nH]c5c4)cc23)cc1,1,35*,114*,1,3168,0
CCC(C)(C(=O)NC1CCCC1)N(C(=O)c1cnccn1)c1c(C)n(C)n(-c2ccccc2)c1=O (stereo unspecified),3,5,2,0,21671*,?
CCOC(CNC(=O)c1ccc2c(c1)nc(C)n2-c1cccc(F)c1)OCC,-4,3,0,-4,23358*,-1
CC(C)(C)c1ccccc1OCC(=O)NCCC(=O)O,-4,-8,-2,-1,24308*,-3
Cc1c(-c2cccc(NC(=O)c3ccco3)c2)nc2ncccn12,-7,29,+,-2,3853,0
Cc1cc2c(cc(C(=O)OC(C)C(=O)NCc3ccccc3)n2C)o1 (stereo unspecified),-9,7,0,-13,3089,0
C=CCN1C(=O)C(C)(C)Nc2ccccc21,1,-13,-3,3,20000*,?
CCOc1cc(C2C(C(C)=O)=C(C)Nc3ncnn32)ccc1O (stereo unspecified),-2,2,0,8,3694,2
CCCn1c(SCC(=O)C(C)(C)C)nc2ccccc21,-4,5,-1,-1,2194,0
Cc1ccc(Oc2ccc(NC(=O)CCC(=O)OCC(=O)c3cccs3)cc2)cc1C,-1,13,0,-7,16284*,0
COc1cc2c(cc1OC)C(C)N(CCN1C(=O)c3ccccc3C1=O)CC2 (stereo unspecified),1,-7,-2,-5,4153,-5
COC(=O)c1sccc1-c1ccc(C(=O)Nc2cccnc2)o1,2,34*,1,-9,21993*,2
CCN(CC)S(=O)(=O)c1ccc(N=Cc2c(C)c(C#N)c(=O)n(C)c2O)cc1,0,38*,3,-2,2057,0
Cc1ccc(C(=O)N/N=C\c2ccc(Br)o2)o1,-2,58*,-3,0,5377,0
O=C1c2ccccc2S(=O)(=O)N1CC(O)COc1ccc(Br)cc1 (stereo unspecified),5,10,-3,-1,16210*,2
COc1cc(OC)cc(-c2sc3ccc(OC)cc3c2C#CCCO)c1,6,14,8,3,4081,0
CCOCCC(=O)Nc1ccc2c(c1)c(=O)n(C)n2Cc1cccc(C(F)(F)F)c1,1,10,177*,5,2945,0

# Assay outcomes from PubChem.
